Reference: the supplement of paper PMC9262897, “Low-cost anti-mycobacterial drug discovery using engineered E. coli” (Nature Communications, 2022)
Where a name gives a salt, the structure may show the parent alone. ± gives the standard deviation of the averaged measurements.

system: E. coli TESEC Mtb DapB; experiment: growth (OD600 after 10 h); higher = more growth (less inhibition); conditions: arabinose induction (level): High; compound 0.1 mM; raw OD600 reference: median of DMSO wells […], cell-free background 0.041
Experimental: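 TESEC E. coli strains in which the native enzyme is deleted and replaced by arabinose-inducible Mtb Asd, DapB, CysH or TrpD, each grown in its selective medium. Strains were screened against the Prestwick library at 0.1 mM and 1% DMSO in 384-well format at low and high arabinose induction. Growth is read as OD600 after 10 h in triplicate.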

SMILES | growth
CC(C)c1ccc2oc3nc(N)c(C(=O)O)cc3c(=O)c2c1 [Amlexanox] | 0.197 ± 0.0066
CCC1=C(C)CN(C(=O)NCCc2ccc(S(=O)(=O)NC(=O)N[C@H]3CC[C@H](C)CC3)cc2)C1=O [Glimepiride] | 0.21 ± 0.012
CCOc1ccc2ccccc2c1C(=O)N[C@@H]1C(=O)N2[C@@H]1SC(C)(C)[C@@H]2C(=O)O [Nafcillin sodium salt monohydrate] | 0.183 ± 0.007
S=c1[nH]cnc2nc[nH]c12 [Mercaptopurine] | 0.202 ± 0.01
O=C(O)c1cccnc1 [Niacin] | 0.211 ± 0.016
CC(=O)OCC(=O)[C@@]1(O)CC[C@H]2[C@@H]3CCC4=CC(=O)C=C[C@]4(C)[C@@]3(F)[C@@H](O)C[C@@]21C [Isoflupredone acetate] | 0.21 ± 0.01
CCc1oc2ccccc2c1C(=O)c1cc(Br)c(O)c(Br)c1 [Benzbromarone] | 0.0504 ± 0.0016
NS(=O)(=O)c1cc(Cl)c(Cl)c(S(N)(=O)=O)c1 [Dichlorphenamide] | 0.213 ± 0.007
O=C(O)[C@H]1/C(=C/CO)O[C@@H]2CC(=O)N21 [Clavulanate potassium salt] | 0.182 ± 0.0081
COc1ccccc1OCCNCC(O)COc1cccc2[nH]c3ccccc3c12 (stereo not drawn) [Carvedilol] | 0.0942 ± 0.026
CC(=O)N[C@@H](CS)C(=O)O [Acetylcysteine] | 0.196 ± 0.014
CO[C@@]1(NC(=O)C2SC(=C(C(N)=O)C(=O)O)S2)C(=O)N2C(C(=O)O)=C(CSc3nnnn3C)CS[C@@H]21 (stereo partly drawn) [Cefotetan] | 0.0527 ± 0.0035
CC(=O)O[C@H]1C(=O)[C@@]2(C)[C@H]([C@H](OC(=O)c3ccccc3)[C@]3(O)C[C@H](OC(=O)[C@H](O)[C@@H](NC(=O)c4ccccc4)c4ccccc4)C(C)=C1C3(C)C)[C@]1(OC(C)=O)CO[C@@H]1C[C@@H]2O [Paclitaxel] | 0.209 ± 0.006
Nc1nc(=O)[nH]cc1F [Flucytosine] | 0.21 ± 0.018
CN(C)CCC[C@@]1(c2ccc(F)cc2)OCc2cc(C#N)ccc21 [Escitalopram oxalate] | 0.179 ± 0.012
CCOC(=O)OC(C)OC(=O)[C@@H]1N2C(=O)[C@@H](NC(=O)[C@H](N)c3ccccc3)[C@H]2SC1(C)C (stereo partly drawn) [Bacampicillin hydrochloride] | 0.185 ± 0.016
CN1CCCN=C1/C=C/c1cccs1 [Pyrantel tartrate] | 0.197 ± 0.0092
CN1CCOC(c2ccccc2)c2ccccc2C1 (stereo not drawn) [Nefopam hydrochloride] | 0.186 ± 0.006
c1ccc2c(CC3=NCCN3)cccc2c1 [Naphazoline hydrochloride] | 0.184 ± 0.011
COc1cc(C)nc(-n2nc(C)cc2OC)n1 [Epirizole] | 0.192 ± 0.025

SMILES | growth
CCc1cccc2c3c([nH]c12)C(CC)(CC(=O)O)OCC3 (stereo not drawn) [Etodolac] | 0.195 ± 0.0073
C[C@]12CC[C@@H]3c4ccc(O)cc4CC[C@H]3[C@@H]1C[C@@H](O)[C@@H]2O [Estriol] | 0.183 ± 0.008
N#Cc1ccc(C(c2ccc(C#N)cc2)n2cncn2)cc1 [Letrozole] | 0.213 ± 0.018
Cc1cc(C2CCCCC2)n(O)c(=O)c1 [Ciclopirox ethanolamine] | 0.0626 ± 0.011
CC(=O)/N=c1/sc(S(N)(=O)=O)nn1C [Methazolamide] | 0.207 ± 0.013
CC(C)NC[C@H](O)COc1ccc(CC(N)=O)cc1 [(S)-(-)-Atenolol] | 0.193 ± 0.037
COc1cc(OC)c(C(=O)CCCN2CCCC2)c(OC)c1 [Buflomedil hydrochloride] | 0.166 ± 0.041
CCN1CCC[C@H]1CNC(=O)c1c(OC)ccc(Br)c1OC [Remoxipride Hydrochloride] | 0.195 ± 0.0092
CN(C)c1nc(N(C)C)nc(N(C)C)n1 [Altretamine] | 0.217 ± 0.015
Nc1ccn([C@@H]2O[C@H](CO)[C@@H](O)[C@@H]2O)c(=O)n1 [Cytarabine] | 0.224 ± 0.024
CC(N)C12CC3CC(CC(C3)C1)C2 (stereo not drawn) [Rimantadine Hydrochloride] | 0.195 ± 0.021
Cn1c(=O)c2nc[nH]c2n(C)c1=O [Theophylline monohydrate] | 0.197 ± 0.014
O=C(O)c1ccccc1OP(=O)(O)O [Fosfosal] | 0.21 ± 0.017
COC(=O)Nc1nc2cc(C(=O)c3ccccc3)ccc2[nH]1 [Mebendazole] | 0.206 ± 0.017
O=c1[nH]cc(F)c(=O)[nH]1 [5-fluorouracil] | 0.151 ± 0.011
CCc1nn(CCCN2CCN(c3cccc(Cl)c3)CC2)c(=O)n1CCOc1ccccc1 [Nefazodone HCl] | 0.05113 ± 0.00049
COc1cc(NC(C)CCCN)c2ncccc2c1 (stereo not drawn) [Primaquine diphosphate] | 0.122 ± 0.092
CNS(=O)(=O)Cc1ccc2[nH]cc(CCN(C)C)c2c1 [Sumatriptan succinate] | 0.206 ± 0.018
Cc1ccc(N(CC2=NCCN2)c2cccc(O)c2)cc1 [Phentolamine hydrochloride] | 0.193 ± 0.019

same assay, conditions: arabinose induction (level): Low; compound 0.1 mM; raw OD600 reference: median of DMSO wells 0.227, cell-free background 0.041

SMILES | growth
CC(C)c1ccc2oc3nc(N)c(C(=O)O)cc3c(=O)c2c1 [Amlexanox] | 0.206 ± 0.036
CCC1=C(C)CN(C(=O)NCCc2ccc(S(=O)(=O)NC(=O)N[C@H]3CC[C@H](C)CC3)cc2)C1=O [Glimepiride] | 0.221 ± 0.018
CCOc1ccc2ccccc2c1C(=O)N[C@@H]1C(=O)N2[C@@H]1SC(C)(C)[C@@H]2C(=O)O [Nafcillin sodium salt monohydrate] | 0.22 ± 0.0024
S=c1[nH]cnc2nc[nH]c12 [Mercaptopurine] | 0.211 ± 0.004
O=C(O)c1cccnc1 [Niacin] | 0.238 ± 0.0084
CC(=O)OCC(=O)[C@@]1(O)CC[C@H]2[C@@H]3CCC4=CC(=O)C=C[C@]4(C)[C@@]3(F)[C@@H](O)C[C@@]21C [Isoflupredone acetate] | 0.253 ± 0.038
CCc1oc2ccccc2c1C(=O)c1cc(Br)c(O)c(Br)c1 [Benzbromarone] | 0.0491 ± 0.001
NS(=O)(=O)c1cc(Cl)c(Cl)c(S(N)(=O)=O)c1 [Dichlorphenamide] | 0.256 ± 0.026
O=C(O)[C@H]1/C(=C/CO)O[C@@H]2CC(=O)N21 [Clavulanate potassium salt] | 0.164 ± 0.012
COc1ccccc1OCCNCC(O)COc1cccc2[nH]c3ccccc3c12 (stereo not drawn) [Carvedilol] | 0.06 ± 0.004
CC(=O)N[C@@H](CS)C(=O)O [Acetylcysteine] | 0.232 ± 0.053
CO[C@@]1(NC(=O)C2SC(=C(C(N)=O)C(=O)O)S2)C(=O)N2C(C(=O)O)=C(CSc3nnnn3C)CS[C@@H]21 (stereo partly drawn) [Cefotetan] | 0.0511 ± 0.01
CC(=O)O[C@H]1C(=O)[C@@]2(C)[C@H]([C@H](OC(=O)c3ccccc3)[C@]3(O)C[C@H](OC(=O)[C@H](O)[C@@H](NC(=O)c4ccccc4)c4ccccc4)C(C)=C1C3(C)C)[C@]1(OC(C)=O)CO[C@@H]1C[C@@H]2O [Paclitaxel] | 0.279 ± 0.059
Nc1nc(=O)[nH]cc1F [Flucytosine] | 0.222 ± 0.016
CN(C)CCC[C@@]1(c2ccc(F)cc2)OCc2cc(C#N)ccc21 [Escitalopram oxalate] | 0.202 ± 0.014
CCOC(=O)OC(C)OC(=O)[C@@H]1N2C(=O)[C@@H](NC(=O)[C@H](N)c3ccccc3)[C@H]2SC1(C)C (stereo partly drawn) [Bacampicillin hydrochloride] | 0.188 ± 0.0087
CN1CCCN=C1/C=C/c1cccs1 [Pyrantel tartrate] | 0.249 ± 0.046
CN1CCOC(c2ccccc2)c2ccccc2C1 (stereo not drawn) [Nefopam hydrochloride] | 0.243 ± 0.036
c1ccc2c(CC3=NCCN3)cccc2c1 [Naphazoline hydrochloride] | 0.21 ± 0.016
COc1cc(C)nc(-n2nc(C)cc2OC)n1 [Epirizole] | 0.238 ± 0.054

SMILES | growth
CCc1cccc2c3c([nH]c12)C(CC)(CC(=O)O)OCC3 (stereo not drawn) [Etodolac] | 0.261 ± 0.033
C[C@]12CC[C@@H]3c4ccc(O)cc4CC[C@H]3[C@@H]1C[C@@H](O)[C@@H]2O [Estriol] | 0.203 ± 0.033
N#Cc1ccc(C(c2ccc(C#N)cc2)n2cncn2)cc1 [Letrozole] | 0.24 ± 0.032
Cc1cc(C2CCCCC2)n(O)c(=O)c1 [Ciclopirox ethanolamine] | 0.05427 ± 0.00029
CC(=O)/N=c1/sc(S(N)(=O)=O)nn1C [Methazolamide] | 0.228 ± 0.01
CC(C)NC[C@H](O)COc1ccc(CC(N)=O)cc1 [(S)-(-)-Atenolol] | 0.222 ± 0.03
COc1cc(OC)c(C(=O)CCCN2CCCC2)c(OC)c1 [Buflomedil hydrochloride] | 0.188 ± 0.01
CCN1CCC[C@H]1CNC(=O)c1c(OC)ccc(Br)c1OC [Remoxipride Hydrochloride] | 0.218 ± 0.039
CN(C)c1nc(N(C)C)nc(N(C)C)n1 [Altretamine] | 0.267 ± 0.019
Nc1ccn([C@@H]2O[C@H](CO)[C@@H](O)[C@@H]2O)c(=O)n1 [Cytarabine] | 0.229 ± 0.026
CC(N)C12CC3CC(CC(C3)C1)C2 (stereo not drawn) [Rimantadine Hydrochloride] | 0.232 ± 0.025
Cn1c(=O)c2nc[nH]c2n(C)c1=O [Theophylline monohydrate] | 0.241 ± 0.044
O=C(O)c1ccccc1OP(=O)(O)O [Fosfosal] | 0.239 ± 0.0092
COC(=O)Nc1nc2cc(C(=O)c3ccccc3)ccc2[nH]1 [Mebendazole] | 0.273 ± 0.053
O=c1[nH]cc(F)c(=O)[nH]1 [5-fluorouracil] | 0.142 ± 0.013
CCc1nn(CCCN2CCN(c3cccc(Cl)c3)CC2)c(=O)n1CCOc1ccccc1 [Nefazodone HCl] | 0.0483 ± 0.00036
COc1cc(NC(C)CCCN)c2ncccc2c1 (stereo not drawn) [Primaquine diphosphate] | 0.0664 ± 0.0032
CNS(=O)(=O)Cc1ccc2[nH]cc(CCN(C)C)c2c1 [Sumatriptan succinate] | 0.221 ± 0.028
Cc1ccc(N(CC2=NCCN2)c2cccc(O)c2)cc1 [Phentolamine hydrochloride] | 0.252 ± 0.024
